# Compounds with a hit are over-represented: about 2.8% of the library has one in this group of screens.
# WRN inhibitor = inhibitors of human WRN helicase; Q14191; Potency, µM (highest dose often 114 µM), inactives show at the top dose activity change, negative = inhibition, most hits filed as inhibitors; 0.46% of 360,000 active; WRN helicase unwinding, fluorescent forked duplex, kinetic; further: potency means the concentration at half of the fitted maximal effect; on the % scale 0 is the no-effect control and ±100 the full control effect; nearly all actives have a fitted effect of over 55% in size
#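 Screening of the MLSMR collection measured strand separation of a quenched forked DNA duplex (100 nM) by 20 nM WRN with 2 mM ATP, all final. Compounds were preincubated with enzyme 15 min at room temperature.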
# Pol kappa inh-1 = inhibitors of human DNA polymerase kappa. Q9UBT6. purified Pol kappa, fluorescent DNA synthesis assay, 10 min. Potency, µM (series often up to 107 µM), for inactives: at the highest dose activity, negative = inhibition, actives largely listed as inhibitors. 0.53% of 400,000 active. AID 588579; further: potency means the concentration at half of the fitted maximal effect; on the % scale 0 is the no-effect control and ±100 the full control effect
#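 Pol kappa 10 nM + cpd, 15 min RT; start w/ substrate 50 nM final; fluorescence kinetic read, 0 and 10 min. Neg ctrl: buffer, no enzyme.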
# Pol eta inh-1 = DNA polymerase eta (human) inhibition | Q9Y253 | recombinant Pol eta, fluorescent DNA replication assay | Potency, µM (highest dose often 114 µM), for inactives: top-dose activity change, negative = inhibition, most hits filed as inhibitors | 1.2% of 390,000 active | AID 588591; further: potency means the concentration at half of the fitted maximal effect; on the % scale 0 is the no-effect control and ±100 the full control effect
#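 Pol eta at 10 nM preincubated with compounds 15 min at room temperature; reaction started with fluorescent substrate (50 nM final) and read kinetically at 0 and 10 min.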
# PI5P4Ka inh = inhibitors of human PI5P4K alpha | PI5P4Kalpha enzyme, ADP-Glo luminescence, 60 min; hits give low values | P48426 | 1.2% of 330,000 active | max response, %; active means max response of -50% or lower; inconclusive means between -30% and -50%; inactive means -30% or higher; further: value at the top dose of about 77 µM; on the % scale 0 is the no-effect control and ±100 the full control effect
#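 ADP-Glo luminescence end-point after a 60 min room-temperature kinase reaction. PI5P4Kalpha and substrate in HEPES pH 7.4 buffer with EGTA, 0.1% CHAPS and 5% DMSO; ATP at 5 microM final.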
# POLI inh = inhibitors of human DNA polymerase iota | Q9UNA4 | Pol iota fluorescent replication assay, 10 min | Potency, µM (highest dose often 115 µM), inactives show top-dose activity, negative = inhibition, most hits filed as inhibitors | 1% of 390,000 active; further: potency means the concentration at half of the fitted maximal effect
#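 Pol iota at 10 nM preincubated 15 min with compounds at room temperature; reaction started with fluorescent substrate, 50 nM final. Fluorescence read kinetically at 0 and 10 min; buffer-only wells as negative control.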
# Pol beta inh = inhibitors of human DNA polymerase beta. P06746. Pol beta primer extension/strand displacement, fluorescence kinetic. Potency, µM (titrated, usually from 114 µM), for inactives: top-dose activity change, negative = inhibition, usual class: inhibitors. 1.3% of 340,000 active. AID 485314; further: potency means the concentration at half of the fitted maximal effect; on the % scale 0 is the no-effect control and ±100 the full control effect
#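 Enzyme-only controls used 10 nM Pol beta; buffer lacking enzyme served as negative control. Compound preincubated 15 min, then 50 nM substrate added; 0 and 10 min reads at room temperature.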
# PGK validate = validation of Trypanosoma brucei phosphoglycerate kinase inhibitors; shares compounds with Pol kappa inh-1; TbPGK coupled GAPDH assay, Kinase-Glo luminescence; Potency, µM (top dose mostly 57.5 µM), for inactives: at the highest dose activity change, negative = inhibition, most hits filed as inhibitors; 79% of 500 active; further: potency means the concentration at half of the fitted maximal effect; on the % scale 0 is the no-effect control and ±100 the full control effect; nearly all actives have a fitted effect of over 65% in size
# POLI cherry-pick = Inhibitors of human DNA polymerase iota, confirmation | shares compounds with Pol kappa inh-1 | AID 720496 | Pol iota primer extension, TAMRA/BHQ fluorescence | Potency, µM, actives largely listed as inhibitors | 77% of 1,500 active; further: potency means the concentration at half of the fitted maximal effect
# GALK confirm = confirmation of human galactokinase (GALK) inhibitors. purified GALK, Kinase-Glo ATP depletion luminescence. 70% of 150 active. shares compounds with Pol eta inh-1. Potency, µM (titrated, usually from 115 µM), for the others: top-dose activity, negative = inhibition, hits mostly inhibitors. AID 2015
# Redox cycling = counter-screen for GALK inhibitors: redox cycling H2O2 generation; 40% of 150 active; shares compounds with Pol eta inh-1; Potency, µM (top dose mostly 115 µM), without a hit: at the top dose activity change, negative = H2O2 signal, usual class: inhibitors; Phenol red-HRP H2O2 redox cycling, absorbance 600 nm
# HEK293 viability = HEK-293 cytotoxicity, GALK inhibitor secondary | 10% of 170 active | shares compounds with Pol eta inh-1 | Potency, µM (series often up to 46.1 µM), inactives show at the highest dose activity change, negative = cytotoxicity, actives largely listed as inhibitors | HEK-293 viability, ATP luminescence (CellTiter-Glo), 24/48 h; further: potency means the concentration at half of the fitted maximal effect; on the % scale 0 is the no-effect control and ±100 the full control effect
# Pol kappa inh-2 = confirmation of human DNA polymerase kappa inhibitors. AID 720501. purified Pol-kappa, fluorescent strand-displacement substrate. 76% of 920 active. Potency, µM, hits mostly inhibitors. shares compounds with Pol eta inh-1; further: potency means the concentration at half of the fitted maximal effect
# Pol eta inh-2 = Pol eta (human) inhibition, cherry-pick confirmation | shares compounds with Pol eta inh-1 | Pol eta primer extension, TAMRA/BHQ fluorescence, 10 min | Potency, µM, usual class: inhibitors | 64% of 2,600 active | AID 720502; further: potency means the concentration at half of the fitted maximal effect
# The depositor's hits bear a star; u = inconclusive; x = no result given; [ ] = dose if it differs, or a comment. Unless noted, the call rests on the fitted dose curve; in most records, active means well fitted curve in the direction sought with a large enough effect; inconclusive means small, poorly fitted or top-dose-only effect, or another doubt; inactive means no such curve, though single readings can be large; an effect the other way counts as inactive or inconclusive.
SMILES,WRN inhibitor,Pol kappa inh-1,Pol eta inh-1,PI5P4Ka inh,POLI inh,Pol beta inh,POLI cherry-pick,Pol eta inh-2,others
O=C(O)CN1C(=O)/C(=C\c2cc(Br)ccc2OCc2ccc(Cl)cc2)SC1=S,56.2µM*,-2.8%,22.4µM*,u,-5.7%,u,u,47.8*,
COC(=O)C1N2C(=O)N(C)[C@H](C(=O)OC)[C@H]2SC1(C)C (stereo not given in full),x,-6.3%,x,x,20.5%,x,x,x,
CCc1cc(=O)n2c([nH]c3ccccc32)c1C#N,-0.1%,6.9%,-5.4%,u,u,7.6%,x,x,
CC(NC(=O)/C(=C/c1ccc(OC(F)F)cc1)c1ccccc1)c1ccccc1 (stereo not given),6.0%,-21.0%,-17.6%,12.4,20.4%,-21.2%,x,x,
CCc1ccc(C(=O)c2cn(CC(=O)Nc3ccc4c(c3)OCO4)c3ccc(OC)cc3c2=O)cc1,x,-21.6%,44.7µM*,x,u,10µM*,21.2*,u,Pol kappa inh-2=16.8*
CCN1/C(=C/C=C/c2oc3ccc(-c4ccccc4)cc3[n+]2CC)Oc2ccc(-c3ccccc3)cc21,4.74µM*,u,u,-57.1*,u,79.4µM*,29.9*,21.3*,Pol kappa inh-2=37.7*
CC(=O)Nc1cc(C(=O)CSc2nnc(C3CC3)n2C2CC2)ccc1O,u,35.5µM*,11.2µM*,-71.7*,8.91µM*,x,u,75.7*,
O=c1cc(-c2ccccc2)oc2cc(O)c(O)c(O)c12,u,20µM*,3.16µM*,-74.5*,u,x,u,15.1*,
O=C(CCC(=O)NNC(=O)COc1ccc(Br)cc1)NCc1ccccc1,-6.0%[57.1 µM],1.7%,-7.6%,4.2,34.6%,u,x,x,
O=C(Nc1ccc(Cl)c(Cl)c1)c1ccc(Cl)c(Cl)c1,-1.5%,-18.1%,-22.4%,18.0,-25.8%,21.0%,x,x,
C[C@]12CCC(=O)C=C1CC[C@@H]1[C@H]2[C@@H](O)C[C@@]2(C)[C@H]1CC[C@]2(O)C(=O)CO,x,2.9%[60.1 µM],x,x,x,x,x,x,
C=CCc1ccccc1OCCSc1nc2ccc([N+](=O)[O-])cc2s1,-13.3%,-14.9%,-5.4%,-3.7,6.5%,22.3%,x,x,
CCOC(=O)C1=C(C)N=c2s/c(=C/c3ccc(OCC(=O)O)cc3)c(=O)n2C1c1ccc(F)cc1 (stereo not given),-5.8%[11.6 µM],-17.0%,u,-11.2,17.8µM*,56.2µM*,75.2*,x,Pol kappa inh-2=u
COc1ccc2c3n(nc2c1)CCN=C3c1ccc(Cl)cc1,7.5%,-11.2%,-8.1%,-0.9,-3.9%,x,x,x,
Cc1nc2cccnc2n1-c1cccc(C(=O)N2CCN(c3cccc(Cl)c3)CC2)c1,x,0.4%,-13.3%,x,-8.4%,7.5%,x,x,
Cc1ccc(C(=O)O)cc1-c1ccc(/C=C2\SC(=O)N(CC(=O)Nc3ccccc3)C2=O)o1,u,u,17.8µM*,-56.3*,u,u,42.3*,47.8*,
CN1CCN(c2ncc3nc(-c4ccc(Cl)cc4)c(=O)n(Cc4cccs4)c3n2)CC1,x,2.9%[60.1 µM],x,x,x,x,x,x,
COc1ccc(-n2c(-c3ccc(F)cc3)cn3c4c(=O)n(C)c(=O)n(C)c4nc23)cc1,x,4.9%,-17.5%,x,21.8%,-3.3%,x,x,
Cc1cc2nc(-c3ccc(Br)cc3)cc(C(F)(F)F)n2n1,x,-18.9%,-5.6%,x,4.0%,4.6%,x,x,
N=C1S/C(=C\c2ccco2)C(=O)N1c1nccs1,-7.2%[11.6 µM],-36.2%,u,-15.7,u,u,x,x,
C=CCc1cccc2cc(C(=O)Nc3ccc(CC(=O)O)cc3)c(=O)oc12,-8.2%[11.6 µM],u,35.5µM*,-27.5,u,22.4µM*,u,67.5*,
Cc1ccc(-n2nc3c(=O)n(C(C)C(=O)NCc4ccccc4C)nc(C)c3c2C)cc1 (stereo not given),x,-10.0%,89.1µM*,x,-25.5%,44.7µM*,75.2*,u,Pol kappa inh-2=67*
CCCN(CCC)CCNC(=O)CN1C(=O)COc2ccc(S(=O)(=O)N3CCC(C)CC3)cc21,x,2.1%,-15.6%,x,50.9%,3.5%,x,x,
O=C1C(=C(I)I)c2ccccc2-c2ccccc21,u,-8.8%,22.4µM*,4.8,u,x,21.2*,23.9*,
C(=C\c1ccnc2ccccc12)/c1ccnc2ccccc12,x,5.4%,x,x,1.9%,x,x,x,
NC(=O)CSc1ncc2c(n1)-c1ccccc1N(Cc1ccc(Cl)cc1)S2(=O)=O,x,-7.9%,7.1%,x,3.2%,-15.6%,x,x,
O=C1C=CC2=C3c4cc(O)c(O)cc4CC3(O)COC2=C1O (stereo not given),4.47µM*,1.12µM*,0.794µM*,-90.1*,1.26µM*,x,x,x,PGK validate=0.58µM*;GALK confirm=21.1µM*;Redox cycling=-3.0%;HEK293 viability=-6.8%
